Assay outcomes from PubChem BioAssay.
Sampled rows, rich in hits. Any-hit rate of the full collection: about 2.2%.
TMEM16A act: activators or potentiators of mouse TMEM16A chloride channel | Q8BHY3 | HEK293 TMEM16A/YFP-H148Q/I152L, iodide quench fluorescence; hits give low values | B-score at 10 µM | 340,000 compounds, 0.3% hits;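 active means fluorescence-ratio B-score plate-corrected deviation score at least 3 library SD below zero, with starting fluorescence score within 5 deviations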;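 further: channel opened by trigger with iodide after compound preincubation; score built on the fluorescence ratio of max minus min over baseline; more negative score means more quench and so TMEM16A activation or potentiation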
Target sequence (Q8BHY3 whole entry, looked up): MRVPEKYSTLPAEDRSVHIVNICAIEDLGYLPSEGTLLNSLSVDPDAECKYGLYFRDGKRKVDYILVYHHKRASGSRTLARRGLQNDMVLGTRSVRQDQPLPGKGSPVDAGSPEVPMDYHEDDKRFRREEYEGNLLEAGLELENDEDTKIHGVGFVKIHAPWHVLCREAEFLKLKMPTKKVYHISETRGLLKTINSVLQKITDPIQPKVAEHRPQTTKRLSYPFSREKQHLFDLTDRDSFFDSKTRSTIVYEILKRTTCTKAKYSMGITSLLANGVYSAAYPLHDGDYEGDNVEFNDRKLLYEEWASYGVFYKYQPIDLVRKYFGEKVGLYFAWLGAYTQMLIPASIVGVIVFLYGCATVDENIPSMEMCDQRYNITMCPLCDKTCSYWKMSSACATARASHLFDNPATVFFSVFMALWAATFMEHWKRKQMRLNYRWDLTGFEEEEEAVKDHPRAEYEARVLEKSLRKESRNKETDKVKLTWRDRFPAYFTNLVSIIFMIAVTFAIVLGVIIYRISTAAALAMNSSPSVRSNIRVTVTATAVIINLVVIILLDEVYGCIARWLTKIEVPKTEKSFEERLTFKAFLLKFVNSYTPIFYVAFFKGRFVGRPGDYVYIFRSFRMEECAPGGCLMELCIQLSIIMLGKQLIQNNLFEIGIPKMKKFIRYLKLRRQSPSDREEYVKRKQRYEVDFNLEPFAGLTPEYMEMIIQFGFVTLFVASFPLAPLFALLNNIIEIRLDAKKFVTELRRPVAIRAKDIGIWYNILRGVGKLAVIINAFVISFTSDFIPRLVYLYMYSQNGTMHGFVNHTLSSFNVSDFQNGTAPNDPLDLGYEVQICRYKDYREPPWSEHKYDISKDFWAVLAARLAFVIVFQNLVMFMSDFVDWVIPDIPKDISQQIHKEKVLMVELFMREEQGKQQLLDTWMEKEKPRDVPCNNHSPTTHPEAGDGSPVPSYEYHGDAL
TMEM16A inh: mouse TMEM16A channel inhibition, primary screen; 310,000 compounds, 1.2% hits; AID 588511; Q8BHY3; normalized B-score (activity score, 25-100; higher = stronger inhibition) at 10 µM; HEK293 TMEM16A/YFP iodide influx fluorescence, ionomycin;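 active means ratio plate-corrected score three or more library SD toward inhibition, starting fluorescence score within five deviations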;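 further: score derived from kinetic fluorescence span divided by baseline fluorescence per well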
CHO-K1 Ca antag: nonselective inhibitor or artifact in parental CHO-K1 cells | ATP-induced calcium, Fluo-8 fluorescence | inhibition, % at 3 µM | 360,000 compounds, 0.6% hits | AID 602250;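 active means inhibition above a per-plate cutoff, the plate's mean sample inhibition plus 3 SD, cut at about 24% in these data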;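 further: 0% = DMSO plus EC80 ATP and 100% = DMSO alone without ATP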
CHO-K1 Ca ag: counter-screen for M1 agonists: effect in parental CHO-K1 cells; Fluo-8 calcium fluorescence; scaled to maximal ATP response, vehicle zero; 360,000 compounds, 0.48% hits; activation, % at 3 µM; in the data active means activation above about 15%;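 further: untransfected CHO-K1 host cells lacking M1 receptor as counterscreen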
NTR1 agonist: activates human neurotensin receptor 1. NTR1-U2OS beta-arrestin-GFP spot imaging, agonist mode. AID 493036. activation, % at 20 µM. 330,000 compounds, 0.17% hits;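 active means activation at or above 40% of the spot to cytoplasm intensity ratio, with at least 20 cells analyzed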;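 further: 0% = DMSO without peptide and 100% = 100 nM NTR1 peptide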
CHO-K1 Ca PAM: nonselective activator or artifact in parental CHO-K1 calcium assay. ATP EC20, Fluo-8 calcium fluorescence; 0% at ATP EC20, 100% at ATP max. activation, % at 3 µM. 360,000 compounds, 0.02% hits. AID 602247;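 active means activation above the run cutoff, the mean activation of all test compounds plus 3 SD, cut at about 40% in these data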;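 further: peak over basal fluorescence ratio in a 140 s read after ATP addition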
* marks the source's active call; other numbers are inactive results; i = inactive; · = no result given.

SMILES | TMEM16A act | TMEM16A inh | CHO-K1 Ca antag | CHO-K1 Ca ag | NTR1 agonist | CHO-K1 Ca PAM
CCCCC(=O)NC(=S)NNC(=O)c1ccc(Cl)cc1Cl | i | · | -15.5 | 26.2* | · | 3.4
COc1cc2[nH]c(=O)n(CCC(=O)N3CCN(c4cc(Cl)ccc4C)CC3)c(=O)c2cc1OC | i | 100* | -8.2 | 0.2 | 10.1 | 5.0
CCOC(=O)C1=CCN(S(=O)(=O)c2ccc(Cl)cc2)C1c1ccc(C)cc1 (stereo not given) | · | · | 24.4* | 0.1 | · | -8.0
CC(C)C[C@H]1CN(CCCC[C@H]2CNC(=O)C(=O)N2CCC2CCCCC2)C(=O)C(=O)N1CC1CCCCC1 | · | · | -3.7 | 0.6 | · | 4.6
O=C(Nc1ccn(Cc2ccc(Cl)cc2)n1)c1ccccc1 | i | 25* | -15.7 | 2.2 | 3.6 | 13.0
COc1ccc(NC(=O)C2(C)Cc3c(-c4ccc5c(c4)OCO5)ccnc3O2)cn1 (stereo not given) | · | · | -20.2 | 0.4 | · | 17.6
Cc1ccccc1CS(=O)(=O)c1nnc([C@H](Cc2ccccc2)NC(=O)OC(C)(C)C)o1 | -5.21* | i | 4.6 | 1.7 | -0.1 | 8.7
CCOc1ccc2nc(NS(=O)(=O)c3ccc4c(c3)n(C)c(=O)n4C)sc2c1 | i | i | 25.9* | 0.1 | -0.2 | 8.8
Cc1ccccc1C(=O)N=c1ccn(-c2nc3ccccc3nc2NS(=O)(=O)c2ccccc2)cc1 | i | i | -11.1 | 0.3 | 0.4 | 12.2
c1ccc2c(-c3ccc4nncn4c3)cncc2c1 | · | · | -3.9 | 0.4 | · | 19.3
CC1(C(=O)NS(=O)(=O)C2CC2)CCCN(C(=O)c2cccc(OC(F)(F)F)c2)C1 (stereo not given) | · | · | -1.7 | -0.1 | · | -0.4
CCOC1=C2[C@@H](CN(S(=O)(=O)c3ccc(C)cc3)[C@H]2c2ccccc2Cl)[C@H]2C(=O)N(C(C)(C)C)C(=O)[C@H]2C1 | · | · | 26.5* | -0.4 | · | 4.2
CCCCN(C(=O)Cc1coc2cc(C)c(C)cc12)c1c(N)n(Cc2ccccc2)c(=O)[nH]c1=O | i | i | -9.8 | 1.3 | 0.7 | 23.6
COc1ccc(NC(=O)Nc2nnc(CC(=O)NCc3ccccc3)s2)cc1 | i | i | 11.2 | -0.2 | 6.7 | -3.9
O=C(NCc1ccc(F)cc1)C(C(=O)NCc1ccc(F)cc1)c1ncc(C(F)(F)F)cc1Cl | -7.26* | i | -12.9 | 0.0 | -0.8 | 12.4
O=C(CSc1nnc2ccccn12)NNC(=O)c1ccccc1F | i | · | -0.4 | 0.0 | 4.8 | 6.4
C(=C\c1ccccc1)/CN1CCN(C(CCc2ccccc2)c2nnnn2C2CCCCC2)CC1 (stereo not given) | · | · | -12.4 | 0.4 | · | 6.1
CCOc1ccc(NC(=O)CN(C)C(=O)CC(NC(=O)c2ccccc2)c2ccccc2)cc1OCC (stereo not given) | -4.95* | i | -11.8 | 1.1 | 0.3 | 17.4
Cc1c(C(=O)N2CCC2(C)C(=O)O)oc2ccccc12 (stereo not given) | · | · | -3.6 | 0.3 | · | 11.4
COC(=O)C1CCN(C2CN(Cc3ccc([N+](=O)[O-])cc3)S(=O)(=O)C2)CC1 (stereo not given) | · | · | 12.1 | 0.5 | · | 5.7
CC(C)c1ccc(Nc2n[nH]c(=S)s2)cc1 | · | · | 28.1* | 0.8 | · | -5.0
C=CCOc1ccccc1CNn1nnnc1N | i | i | -14.2 | 0.5 | -1.1 | 24.0
COc1ccccc1C(=O)NNC(=S)NC(=O)c1sc2ccccc2c1Cl | -6.16* | 100* | -3.1 | 11.8 | 5.7 | 15.6
Cc1ccc(Cn2cc(CN3CC(N4CCCC4)CS3(=O)=O)nn2)cc1 (stereo not given) | · | · | 3.7 | 0.6 | · | -1.6
C#CCOCCOCCOCCNc1nc(N2CCN(C(=O)CCCCCCCCCCNC(=O)[C@H]([C@@H](C)CC)n3cc(CCCCN=C(N)N)nn3)CC2)nc(N2CCN(C(=O)CCCCCCCCCCNC(=O)[C@H](CO)n3cc(CCCCCN)nn3)CC2)n1 | -19.9* | 100* | -14.9 | 0.2 | 1.8 | 10.3
SMILES | TMEM16A act | TMEM16A inh | CHO-K1 Ca antag | CHO-K1 Ca ag | NTR1 agonist | CHO-K1 Ca PAM
CC1(C)C2CCC(C2)C1(C)NC(=O)C[N+](C)(C)C (stereo not given) | i | i | -7.0 | 22.9* | -0.8 | 0.9
CC(C)(C)c1ccc(OCC(=O)NNC(=S)NC(=O)c2ccco2)c(Br)c1 | -9.05* | 25* | -9.9 | 0.3 | 10.2 | 7.4
O=C(NC(c1ccc(-c2ccccc2)cc1)c1cnccn1)C1CCN(Cc2cccs2)CC1 (stereo not given) | · | · | 23.8* | 1.8 | · | -4.9
CCn1c(NCc2cccs2)nc2ccccc21 | i | i | -11.7 | -0.2 | -0.7 | 1.2
COc1ccc(F)cc1CSc1nnnn1-c1ccc(O)cc1 | i | 25* | -7.4 | 5.9 | -0.5 | 2.2
COc1ccc(/C=C/C(=O)N(C)Cc2cccs2)cc1S(=O)(=O)N1CCOCC1 | i | i | -0.2 | 16.4* | -1.3 | 4.5
CC1(c2ccc(Cl)cc2)NC(=O)N(CC(=O)Nc2cccnc2Cl)C1=O (stereo not given) | i | i | -7.6 | 17.4* | 1.5 | 14.5
CC(=O)N1CCCC(C)(C(=O)Nc2ccc3oc(C)nc3c2)C1 (stereo not given) | · | · | 26.8* | 0.2 | · | -14.2
O=C(NNC(=S)NC(=O)c1ccccc1[N+](=O)[O-])c1ccc(Cl)cc1Cl | i | i | -3.0 | 0.9 | 0.5 | 12.9
O=C(C1CCC(=O)N(C2CCCC2)C1)N1CCN(c2ccc(Cl)cc2)CC1 (stereo not given) | i | i | -13.2 | 2.8 | 3.1 | -2.2
COc1ccc(NC(=O)C2CCN(S(=O)(=O)c3ccc(OC)c(OC)c3)CC2)c(OC)c1 | i | i | 26.4* | -0.3 | -4.7 | -8.3
O=C(c1cc(-c2ccncc2)nc2ccc(Br)cc12)N1CCN(c2ccccn2)CC1 | i | i | 3.4 | 4.7 | 0.0 | 9.3
CC1C(=O)N(Cc2cn(CC3CCCCC3)nn2)CCS(=O)(=O)N1Cc1ccc(-c2cccc(CO)c2)cc1 (stereo not given) | · | · | -8.8 | 6.8 | · | 16.9
Cc1ccc(C(=O)NC(=S)NNC(=O)c2ccccc2)cc1 | i | i | 34.9* | 20.4* | 2.0 | -31.6
COc1ccc(CNC(=O)C(c2ccco2)N(C(=O)CNS(=O)(=O)c2ccccc2)c2ccccc2C)cc1 (stereo not given) | i | 25* | 11.1 | 53.5* | 6.1 | 13.7
O=C(NC(c1ccccc1)c1cnccn1)C1CCN(CCCOc2ccccc2)CC1 (stereo not given) | · | · | 0.4 | 0.0 | · | -11.6
COc1ccc(NC(=S)Nc2cccc([N+](=O)[O-])c2)cc1 | i | i | 14.7 | 2.2 | 0.2 | -6.5
COc1ccc(C2(C)NC(=O)N(CC(=O)c3cc(C)n(C4CC4)c3C)C2=O)cc1 (stereo not given) | i | · | 3.8 | 30.0* | 6.6 | 3.8
CCOC(=O)C1=CCN(S(=O)(=O)c2ccc(C)cc2)C1c1cccc(Br)c1 (stereo not given) | · | · | 28.6* | -0.4 | · | -8.9
COc1cccc(-c2cnc(C(O)c3ccc(Cl)cc3)[nH]2)c1 (stereo not given) | · | · | -6.7 | 3.9 | · | 14.0
CC1=C(C(=O)N(C)C)CC(CC(=O)NC(c2ccccc2)c2ccccc2)C(=O)N1CCCN1CCCC1=O (stereo not given) | · | · | -8.6 | 0.3 | · | 9.4
COc1ccc(-c2sc(Nc3ccccc3)n[n+]2-c2ccc(F)cc2)c(C)c1C | -5.01* | i | -4.5 | 0.1 | 6.6 | -7.3
